Data on 62 molecules can be found in PubChem BioAssay AID1628 (Sanford-Burnham Center for Chemical Genomics, 2009).

The whole screen tested about 190,000 compounds, of which about 930 (0.49%) were called active. The list shows a part of the results. Potency and affinity values are given separately. Values without a mark were called inactive.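 How the source made its calls: active means z-score of insulin promoter reporter brightness in nuclei below -3 at 5 µM, with at least 500 cells counted; inconclusive means wells with under 500 cells, flagged as toxic or sparse; inactive means the rest.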

The assay is described as follows: insulin promoter down-regulators in MIN6 cells, imaging, high-content screening, mouse beta cells (AID 1628). The conditions noted are these: MIN6 insulin promoter GFP reporter, at 5 µM, stronger effect = lower value.
With `O=C(Nc1ccc(F)cc1)Nc1cc(OCC(F)(F)F)cc(OCC(F)(F)F)c1`, the z-score was -3.21 (active).

`Nc1ccc(C(=O)N/N=C/c2sc(N3CCOCC3)nc2-c2ccccc2)cc1`: the z-score is -4.08 (active).

`CCOc1cccc(-c2nn3c(-c4cc(C)[nH]n4)nnc3s2)c1`: the z-score was 1.99.

With `Cn1c(=O)c(Nc2ccc(Cl)cc2)c2c3c(cccc31)C(=O)c1ccccc1-2`, the z-score was 15.1.

For the molecule `COc1cccc(NC(=O)CSc2nc3ccccc3c(=O)n2CCCC(=O)N2CCCC2)c1`, the z-score is -4.63 (active).

On to `N#Cc1c2c(c(-n3cnc4ccccc43)n3c1nc1ccccc13)CCC2`, for which the z-score was 4.79.

On to `NC(=O)CCN1CCN(CCOC2Cc3cc(Cl)ccc3Sc3ccccc32)CC1` (configuration not stated), for which the z-score is -4.24 (active).

Turning to `COc1cccc(C(=O)CN2C(=O)C(C)(C)Oc3ccc(C(=O)N4CCCCCC4)cc32)c1`, the z-score is 3.58.

Turning to `CC(C)Cn1c(=O)c2c(nc3n2CCCN3CCc2ccccc2)n(C)c1=O`, the z-score was -4.13 (active).

As for `Cc1ccc(CNc2ccc3c(c2)OCO3)c(C)c1`, the z-score is 3.69.

Regarding `COc1cc(N2CCCC2)c(OC)cc1/C=C1/NC(=S)NC1=O`, the z-score is 17.8.

Turning to `COC(=O)c1c[nH]n2c(=O)c(Cc3ccc(F)cc3Cl)c(C)nc12`, the z-score was 3.42.

Consider `O=C(CSc1ccc2nnc(CCNC(=O)c3ccccc3)n2n1)Nc1ccccc1`, for which the z-score was 2.32.

`Cc1cc(C)n(-c2ccc(OCC(=O)O)nn2)n1`: the z-score is 3.33.

For the molecule `C=CCNC(=O)c1c2c(nc3ccccc13)-c1ccccc1CC2`, the z-score was 4.54.

Take `N#Cc1ccsc1NC(=O)COC(=O)c1ccc2ccccc2c1`: the z-score is -6.27 (active).

In the case of `c1ccc(CCn2nnnc2C(c2cccs2)N2CCN(Cc3ccc4c(c3)OCO4)CC2)cc1` (configuration not stated), the z-score was -4.21 (active).

As for `COC(=O)Cc1c(C)nc2nc(NCc3ccccc3OC)[nH]n2c1=O`, the z-score is 4.27.

Consider `CC(=O)OCC(=O)c1c[nH]c2ccccc12`, for which the z-score is 0.26.

Turning to `O=C(O)CCCC(=O)Nc1c(F)c(F)c(F)c(F)c1F`, the z-score was 0.09.

For `COCCSc1nnc(NC(=O)c2ccc([N+](=O)[O-])cc2)s1`, the z-score is 0.48.

Turning to `CCN(CC)c1ccc(C(=O)N/N=C/c2ccc(N3CCOCC3)cc2)cc1`, the z-score was 3.38.

Turning to `CC(Sc1ccccc1)C(=O)NN=C1CCCCCC1` (configuration not stated), the z-score was 8.07.

With `CC1CCN(S(=O)(=O)c2ccc3c(c2)c(=O)c(C(=O)N2CCCCC2)cn3C)CC1`, the z-score was 4.9.

`CCC(=O)Nc1ccc(C(=O)OCC(=O)c2ccc(C)c([N+](=O)[O-])c2)cc1`: the z-score is 3.37.

As for `O=C1c2cccc3c(N4CCCCC4)ccc(c23)C(=O)N1c1ccc(O)cc1`, the z-score is 6.1.

With `Cn1ccc(=S)c2ccccc21`, the z-score is 3.38.

As for `CCOc1cc([N+](=O)[O-])cc2c1C(=O)Nc1ccccc1O2`, the z-score was 5.94.

`Cc1ccc(S(=O)(=O)NCc2ccncc2)c(C)c1C`: the z-score is -6.46 (active).

For `COc1ccc(OC)c(C(c2nnnn2C2CCCC2)N2CCN(c3ccccc3F)CC2)c1` (configuration not stated), the z-score is -4.67 (active).

On to `Cc1ccc(-c2nnc(Cc3ccc([N+](=O)[O-])cc3)o2)cc1`, for which the z-score was 2.29.

Take `CN(C)c1ccc(/C=C2\CCC/C(=C\c3ccccc3)C2=O)cc1`: the z-score was 3.4.

Turning to `COC(=O)c1cc(NC(=O)c2cccc(Cl)c2)c(=O)oc1/C=C/Nc1cc(C)cc(C)c1`, the z-score was 14.9.

Turning to `COc1ccccc1NC(=O)CSc1nc2c(sc3ccccc32)c(=O)n1CCN(C)C`, the z-score was 2.23.

As to `Cc1ccc(N2CCN(C3=NC(=O)/C(=C\c4cccs4)S3)CC2)cc1`, the z-score is -4.27 (active).

As for `Cc1csc(NC(=O)c2sc3nc(-c4cccs4)ccc3c2N)n1`, the z-score was 4.58.

As to `C/C(=N\NC(=O)C1CCCN(S(=O)(=O)c2ccccc2)C1)c1ccccn1` (configuration not stated), the z-score is -3.38 (active).

`O=C(OCC(=O)N1CCN(C(=O)c2ccco2)CC1)c1ccccc1OCc1ccccc1`: the z-score is 11.8.

Turning to `CN1C(=S)N(c2cccnc2)C(=O)/C1=C\c1ccc(N(C)C)cc1`, the z-score is 5.58.

Turning to `Cc1ccc(C)c(NC(=O)C(C)CC2COCCO2)c1` (configuration not stated), the z-score is 3.45.

`CCOC(=O)c1nnn(-c2nonc2N)c1-c1ccc(OCC)cc1`: the z-score was 3.82.

With `COc1ccc(CN=Cc2[nH]c3ccc(Br)c(Cl)c3c2O)cc1`, the z-score was 8.49.

Turning to `Cc1ccc(-n2ncc(Br)c(Br)c2=O)cc1`, the z-score is -4.97 (active).

As for `O=C1c2ccccc2-n2c1nc1ccccc1c2=O`, the z-score was -2.2.

`C[N+](C)(C)CCCNC(=O)c1ccc(/C=N/O)nc1`: the z-score was 0.8.

`Nc1c(C(=O)C2CC2)sc2nc(-c3ccccc3)cc(C(F)(F)F)c12`: the z-score was 11.2.

Take `CCN1CCN(C(=O)c2cn(CC)c3ccc(S(=O)(=O)N(C)C)cc3c2=O)CC1`: the z-score was 2.68.

As to `COc1ccc(CNC(=O)/C=C/c2ccco2)cc1OC`, the z-score was 1.08.

Take `CCOc1cc(N(CC)CC)ccc1/C=C(/C#N)c1nc2ccccc2[nH]1`: the z-score was 8.11.

Take `CC(=O)Cc1cc(O)c2ccccc2c1OC(=O)c1ccc(Br)cc1`: the z-score is 8.75.

For `CCOC(=O)c1nnn(-c2nonc2N)c1CN1CCCCCC1`, the z-score is 0.52.

In the case of `Cc1cc(SCCOc2ccccc2)nc(N)n1`, the z-score was 3.13.

As to `N#CCc1nc(CSc2nc3ccccc3s2)cs1`, the z-score is 4.03.

For `O=[N+]([O-])c1ccc(N/N=C/c2sc(N3CCOCC3)nc2-c2ccccc2)c(S(=O)(=O)Nc2ccccc2Cl)c1`, the z-score is 13.1.

`COC(=O)c1cnn2c(C(F)(F)F)cc(-c3ccc(F)cc3)nc12`: the z-score is 4.23.

`CCN(CC)c1ccc2cc(C(N)=O)/c(=N\NC(=O)c3ccncc3)oc2c1`: the z-score is 5.56.

Consider `O=C(NNS(=O)(=O)c1ccc(F)cc1F)c1csc(-c2cccnc2)n1`, for which the z-score was -3.45 (active).

On to `CCOC(=O)N1CCC(NC(=O)c2cc(C(=O)Nc3ccc(OC)c(OC)c3)ccc2CO)CC1`, for which the z-score was 3.42.

Regarding `Cc1ccc2[nH]c3c(N4CCCCCC4)ncnc3c2c1`, the z-score was -3.59 (active).

Consider `CCCNc1nc2c(c(=O)n(C)c(=O)n2C)n1CCc1ccccc1`, for which the z-score is -5.56 (active).

Turning to `CCc1ccc2nc3sc(C(=O)N4CCc5ccccc54)c(N)c3cc2c1`, the z-score was 4.93.

For the molecule `CC(C)CCn1nc(C(=O)Nc2nc3c(s2)CCCC3)c2ccccc2c1=O`, the z-score was -3.57 (active).
